Source: PubChem BioAssay (NCI)
About 83,000 compounds went through this panel and 20% of them were active in at least one assay; those are over-represented in the sample as a whole.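 Step 1: grow cells in 96-well plates. Step 2: add test compound at a single concentration. Step 3: incubate 48 h. Step 4: record percent growth.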 Values without a mark were called inactive. Calls of active or inactive are those of the source.

Each compound was assayed on SK-MEL-5 melanoma (assay: NCI-60 one-dose screen, 48 h (100 = growth as untreated, 0 = no growth, -100 = all killed)). Details: 10 µM.
Experimental: Growth inhibition of the SK-MEL-5 human tumor cell line is measured as a screen for anti-cancer activity. Cells are grown in 96 well plates and exposed to the test compound for 48 hours. Compounds are tested at a single concentration, which is 10^-5 M for most compounds. The reported endpoint is percent growth (GI% or GIPRCNT), where numbers from 0 - 100% represent growth inhibition, and numbers from -100% - 0 represent cell death. For example, a value of 40 represents 60% growth inhibition. A value of 0 means no net growth occurred over the course of the experiment. A value of -40 indicates 40% of cells at the beginning of the experiment died by the end of the experiment. A value of -100 means all cells are dead at the end of the experiment.
NCI-60 Human Tumor Cell Lines Screen was performed using the standard one-dose NCI protocol, which is described in more detail at https://dtp.cancer.gov/discovery_development/nci-60/default.htm.
Compounds with GIPRCNT values below 10 were considered active. Activity score was based on GIPRCNT using the following formula: […]
Score is 0 for GIPRCNT values of 100 or above, 50 for GIPRCNT values of 0, and 100 for GIPRCNT values of -100.
Work on `Cc1c(Cl)cccc1NC(=O)CN1CCOCC1` yielded a growth of 101%.
Work on `C[C@]12CC[C@@H]3c4ccc(O)cc4CC[C@H]3[C@@H]1CC[C@@H]2NS(=O)(=O)c1ccc(C(F)(F)F)cc1` yielded a growth of 41.2%.
`COc1cc(-c2nn(-c3cccc(NC(=O)CCNc4ccc(N5CCOCC5)cc4)c3)cc2-c2ccncc2)ccc1Cl` was tested, and the growth was -40.5% (active).
`O=C(Nc1nc(-c2ccccc2)nc2c1sc(=S)n2-c1ccccc1)C(F)(F)F` gave a growth of 90.4%.
For `Cc1cc(C(C#N)c2ccc(Cl)cc2)c(Cl)cc1NC(=O)c1cc(I)cc(I)c1O` (stereo not given), the growth was 13.1%.
`COc1cc2c(Nc3ccc(S(N)(=O)=O)cc3)ncnc2c(OC)c1OC` was tested, and the growth was 91.4%.
Compound `CCN(CC)CCOc1cccc2c1C(=O)c1cccc(OCCN(CC)CC)c1C2=O` has a growth of 72%.
In the case of `O=C(Nc1ccccc1)Nc1ncnc2c1ncn2-c1ccccc1`, the growth is reported as 67.7%.
For `COc1ccccc1-n1c(-c2csc(NC(C)=O)n2)n[nH]c1=S`, the growth was 99.6%.
Work on `CCN(CC)CCOc1ccc2c(c1O)C(=O)c1ccccc1C2=O` yielded a growth of 81.2%.
With `CC(=O)Nc1ccc(S(=O)(=O)N/N=C(\C)c2ccc(C)cc2C)cc1` the growth was 113%.
Work on `CN1CCN(CCC(=O)Nc2cccc(-n3cc(-c4ccncc4)c(-c4ccc(Cl)c(O)c4)n3)c2)CC1` yielded a growth of 24.2%.
With `S=C1N(c2ccccc2)CN(C2CCCCC2)CN1c1ccccc1` the growth was 97.9%.
For `O=C(CCC(C(=O)c1ccccc1)c1ccccc1)c1ccccc1` (stereo not given), the growth was 82.5%.
With `O=C1/C=C/[C@@H](O)[C@@H]2C[C@@H](O)C[C@H]2/C=C/CCC[C@H](CCc2ccc(NC(=S)Nc3ccc4c(c3)C(=O)OC43c4ccc(O)cc4Oc4cc(O)ccc43)cc2)O1` the growth was -87.2% (active).
For `COc1ccc(-c2n[nH]nc2-c2cc(OC)c3c(c2OC)OCO3)cc1`, the growth was 6.78% (active).
`O=C1c2ccccc2C(=O)c2c1ccc(C(Br)Br)c2Cl` showed a growth of 74%.
In the case of `COc1ccc(-c2onc(N)c2-c2cc(OC)c3c(c2)OCO3)cc1`, the growth is reported as 1.27% (active).
`COc1ccc(NC(=O)C2CC3C=CC2C3)c([N+](=O)[O-])c1` (stereo not given) gave a growth of 96%.
In the case of `CCN(CC)CCCC(C)Nc1c2ccc(Cl)cc2nc2ccc(OC)cc12` (stereo not given), the growth is reported as -87.5% (active).
`COc1cc(-c2nn(-c3cccc(NC(=O)NCCNC(=O)c4cccc(C(F)(F)F)c4)c3)cc2-c2ccncc2)ccc1Cl` was tested, and the growth was 7.16% (active).
For `CC[C@@H](C(=O)[C@@H](C)[C@@H](O)[C@H](C)[C@@H]1O[C@@H]([C@@H](CC)C(=O)N(CC)CC)CC[C@@H]1C)C1O[C@]2(C=CC(=O)[C@]3(CC[C@@](C)([C@H]4CC[C@](O)(CC)[C@H](C)O4)O3)O2)[C@H](C)C[C@@H]1C` (stereo not given in full), the growth was -42.9% (active).
For `CC[C@H]1OC(=O)[C@H](C)[C@@H](O[C@H]2C[C@@](C)(OC)[C@@H](O)[C@H](C)O2)[C@H](C)[C@@H](O[C@@H]2O[C@H](C)C[C@H](N(C)C)[C@H]2O)[C@](C)(OC)C/C(C)=C2/O[C@@]1(C)C=C2C`, the growth was 18.8%.
Work on `CCOc1ccccc1/C=N/N1CCCCCC1` yielded a growth of 94.4%.
With `O=C1c2ccccc2-c2c1c1cccnc1c(=O)n2C[C@H](O)CO` the growth was 50.9%.
For `CN(C)CCCN1c2ccccc2CCc2ccc(Cl)cc21`, the growth was -29.7% (active).
For `CC(=O)OC1C=CC(OC(C)=O)O1` (stereo not given), the growth was 104%.
In the case of `C/C=C/CSC(C)(C)C(=O)NC`, the growth is reported as 101%.
`COc1ccc(-c2nn(-c3cccc(Cl)c3)cc2-c2c(C#N)c(N)n(N)c(=O)c2C#N)cc1` gave a growth of 81.9%.
`COc1cccc(CNc2cccc3cn[nH]c23)c1O` was tested, and the growth was 82.2%.
With `CN1CCN(C2=Nc3ccccc3Oc3ccc(Cl)cc32)CC1` the growth was 96.7%.
For `CS(=O)(=O)c1nccc(-c2c(-c3cccc(OCc4ccc(F)cc4)c3)nc3sccn23)n1`, the growth was 5.39% (active).
`CCOC(=O)CN(c1sc(C)c(C)c1C(=O)OCC)S(=O)(=O)c1ccc(C)cc1` was tested, and the growth was 73.2%.
Work on `O=S(=O)(Oc1ccc(-c2ccc3sccc3c2)cc1)c1ccccc1` yielded a growth of 94.4%.
`Cc1cn(-c2cc(F)cc(NC(=O)c3ccc(C)c(Nc4nccc(-c5cccnc5)n4)c3)c2)cn1` was tested, and the growth was 87.8%.
`CC(=O)Nc1ccc(CC[C@H]2CCC/C=C/[C@@H]3C[C@H](O)C[C@H]3[C@H](O)/C=C/C(=O)O2)cc1` was tested, and the growth was -88.6% (active).
With `O=C(Nc1ccc(OCc2nnc(-c3ccc(Cl)cc3)o2)c(F)c1)Nc1ccc(Cl)c(C(F)(F)F)c1` the growth was -35.7% (active).
With `CS(=O)(=O)c1nccc(-c2c(-c3cccc(O)c3)nc3sccn23)n1` the growth was 86%.
For `COc1ccc(-c2nn(-c3cccc(Cl)c3)cc2/C=C2\NC(=S)N(c3ccc(Cl)cc3)C2=O)cc1`, the growth was 24.2%.
Work on `Cc1ccc(/C=C/C(=O)C(=O)/C=C/c2ccc(C)cc2)cc1` yielded a growth of 106%.
